# Inconclusive results are not listed. Entries that show only a call come without a potency. Calls of active or inactive are those of the source. The call rests on the fitted dose curve; in most records, active means well fitted inhibition curve with a large enough effect; inconclusive means small, poorly fitted or top-dose-only effect; inactive means no such curve, though single readings can be large or run the other way.
# Assay: HTS Assay for Allosteric Antagonists of the Human D2 Dopamine Receptor: Hit Validation in HTRF (AID 624455);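 further: stable D1 dopamine receptor cell line scored for blocking the D1 response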
# Conditions: Cells stably expressing D1 dopamine receptor, inhibition mode; series mostly up to 46.1 µM
# In short: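 Inhibition of the D1-mediated response is measured by HTRF in cells that stably express the D1 dopamine receptor. Compounds reaching this step are hits from calcium-flux antagonism testing at EC80 dopamine in inducible Hek293 Trex D2 cells.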
row,SMILES,Potency
1,OCC1O[C@H](O)C(Cl)C(O)C1O (some centres undefined),inactive
2,COc1ccc(NC(=O)/C=C/c2ccc(Cl)cc2)cc1,inactive
3,O=C(O)CNC(=O)C(CS)Cc1ccccc1 (centres undefined),inactive
4,C[C@@H](NC(=O)/C(C#N)=C/c1ccc(O)c(O)c1)c1ccccc1,inactive
5,NC[C@H]1O[C@@H](n2cnc3c(N)ncnc32)[C@H](O)[C@@H]1O,inactive
6,O=C(O)c1cc([N+](=O)[O-])ccc1NCCCc1ccccc1,inactive
7,CCCCCCCCc1ccc(-c2ccc(C(=O)O)cc2)cc1,inactive
8,Cn1cc(C2=C(c3ccc(Cl)cc3Cl)C(=O)NC2=O)c2ccccc21,inactive
9,O=C(O)[C@@H]1C[C@H](C(=O)O)N1,inactive
10,CC(C)NC[C@H](O)COc1cccc2[nH]ccc12,inactive
11,Cn1ncc(S(=O)(=O)Cc2ccccc2)c(Br)c1=O,inactive
12,c1cnc2c(c1)ccc1cccnc12,inactive
13,N=C(N)SCCc1ccc(CCSC(=N)N)cc1,inactive
14,CN1CC(=O)N/C1=N/C(=O)Nc1cccc(Cl)c1,inactive
15,CC1(C)CCC=[N+]1[O-],inactive
16,O=c1[nH]c2cc(C(F)(F)F)ccc2n1-c1cc(C(F)(F)F)ccc1O,inactive
17,C[N+]1(C)C2CC(OC(=O)[C@H](CO)c3ccccc3)CC1C1OC12 (some centres undefined),inactive

row,SMILES,Potency
1,N#C/C(=C\c1ccc(O)c(O)c1)C(=O)NCc1ccccc1,inactive
2,COc1cccc(C(=O)NCCN2CCN(c3ccc(Cl)cc3)CC2)c1,inactive
3,CCCCC#Cc1nc(NC)c2ncn([C@@H]3O[C@H](CO)[C@@H](O)[C@H]3O)c2n1,inactive
4,N#C/C(=C\c1c[nH]c2ccccc12)C(=O)c1ccc(O)c(O)c1,inactive
5,Nc1nc(Nc2ccccc2)nc2c1ncn2[C@@H]1O[C@H](CO)[C@@H](O)[C@H]1O,inactive
6,CCCC1(C)C(C#N)(C#N)C1(C#N)C#N,inactive
7,C#CCN1C(C)=C(C(=O)OC)C(c2cccc([N+](=O)[O-])c2)C(C(=O)OCC)=C1C (centres undefined),inactive
8,CCCCC/C=C\CC(O)/C=C/c1cccc(CC(O)CCCCO)n1 (centres undefined),inactive
9,CN1CCC[C@H]1c1cccnc1,inactive
10,O=[N+]([O-])c1ccc(CSc2ncnc3c2ncn3[C@@H]2O[C@H](CO)[C@@H](O)[C@H]2O)cc1,inactive
11,O=c1[nH]c2cc(Cl)c(Cl)cc2[nH]c1=O,inactive
12,O=C(/C=C/c1ccc(O)cc1)c1ccc(O)cc1O,inactive
13,O=[N+]([O-])c1ccc2c(c1)S(=O)(=O)C=C2,inactive
14,Oc1cc(O)cc(/C=C/c2ccc(O)c(O)c2)c1,inactive
15,C=C[C@@H]1CN2CC[C@@H]1C[C@H]2[C@H](O)c1ccnc2ccc(OC)cc12,inactive
16,O=C(/C=C/c1ccc(O)c(O)c1)OCCc1ccccc1,inactive
17,Fc1cccc(/C=N/N=C/c2cccc(F)c2)c1,inactive

# Reference: PubChem BioAssay (NCATS)
